Assay outcomes: PubChem BioAssay, several laboratories
In the library only some 21% were active in any assay of this set; here they are far more common.
MRP-1 activ: activates MRP-1; H69AR cells + doxorubicin, viability rescue, CellTiter-Glo; viability increase, % at 10 µM; 140,000 tested, 0.61% active;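 active = viability gain under doxorubicin at or above a set limit, the compound median plus 3 SD, cut at about 4.7% in these data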;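 note: MRP-1 overexpressing cells given doxorubicin 25 µM after compound pretreatment; 18-22 h compound pretreatment then 72 h with doxorubicin before readout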
CYP2C9 act: increases human cytochrome P450 2C9 activity; P11712; recombinant CYP2C9, luciferin-H conversion, luminescence; active compounds read high; factor 1 = untreated enzyme, 0 = blocked; activation factor at 5 µM; 96,000 tested, 1.4% active; AID 1024;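 active = activation factor of 2 or more for CYP2C9 at a 5 µM dose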
Target sequence (P11712 whole entry, looked up): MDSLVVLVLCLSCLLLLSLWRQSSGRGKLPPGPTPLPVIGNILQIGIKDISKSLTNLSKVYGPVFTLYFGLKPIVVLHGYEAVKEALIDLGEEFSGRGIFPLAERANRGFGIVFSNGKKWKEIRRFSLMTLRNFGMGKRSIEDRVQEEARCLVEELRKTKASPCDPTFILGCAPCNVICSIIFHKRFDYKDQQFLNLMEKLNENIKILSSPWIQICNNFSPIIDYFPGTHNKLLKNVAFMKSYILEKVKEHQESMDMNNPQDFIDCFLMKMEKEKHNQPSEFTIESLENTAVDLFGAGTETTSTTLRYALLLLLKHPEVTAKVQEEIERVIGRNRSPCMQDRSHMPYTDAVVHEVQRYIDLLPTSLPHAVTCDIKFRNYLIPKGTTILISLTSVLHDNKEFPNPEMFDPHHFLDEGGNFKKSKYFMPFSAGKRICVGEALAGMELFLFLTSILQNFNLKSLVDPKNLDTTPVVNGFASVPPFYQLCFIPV
CYP2C19 activ: increases human CYP2C19 enzyme activity | 96,000 tested, under 10 active | recombinant CYP2C19, luciferin-H EGE luminescence; active compounds read high; 0 = fully inhibited enzyme, 1 = untreated enzyme | activation factor at 5 µM | P33261;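 active = activation factor of at least 2 at 5 µM in the primary screen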
MRP reversal: MRP-mediated drug resistance reversal | H69AR cells + 2 uM doxorubicin, CellTiter-Glo, 72 h | 85,000 tested, 0.04% active | differential viability (reversal), % at 10 µM;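 active = viability drop by adding the cancer drug above about 55%, with treated viability meeting a 40% cutoff, limit read from the data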;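 note: larger differential means the compound sensitizes cells more to doxorubicin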
CYP2C19 inh: blocks human cytochrome P450 2C19. CYP2C19 Supersomes, luciferin-H EGE luminescence, 30 min. inhibition, % at 5 µM. 96,000 tested, 21% active;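 active = CYP2C19 inhibition above a set limit at 5 µM in the primary screen, cut at about 50% in these data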
CYP2C9 inhib: human CYP2C9 inhibition. CYP2C9 Supersomes, luciferin-H conversion, luminescence. P11712. inhibition, % at 5 µM. AID 777. 96,000 tested, 20% active;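 active = blocking of liver enzyme CYP2C9 beyond about 50% at 5 µM, limit read from the data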
Large screens that a line does not name were inactive.

CCOc1ccc(S(=O)(=O)N/N=C2/CC(c3ccccc3)Oc3ccccc32)cc1 (centres undefined)	CYP2C19 inh 56, CYP2C9 inhib 88 (no result: MRP reversal)
CCOC(=O)c1cccc(NC(=O)/C=C/c2ccc3c(c2)OCO3)c1	none (no result: CYP2C9 act, CYP2C19 activ, MRP reversal, CYP2C19 inh, CYP2C9 inhib)
COC(=O)c1cccc(NS(=O)(=O)c2ccc(OC)cc2)c1C	none (no result: CYP2C9 act, CYP2C19 activ, CYP2C19 inh, CYP2C9 inhib)
CC(C)CC1=NN(C(=O)c2ccncc2)C(O)(C(F)(F)F)C1 (centres undefined)	none (no result: CYP2C9 act, CYP2C19 activ, MRP reversal, CYP2C19 inh, CYP2C9 inhib)
Cc1cc(C)c(NC(=O)c2cc3c(nc4sccn43)s2)c(C)c1	none
O=S(=O)(c1ccc2c(c1)OCCO2)N1CCN(Cc2ccccc2)CC1	CYP2C19 inh 82
Cc1cccc(-n2c(SCc3cc(=O)n4ccsc4n3)nc3ccccc32)c1	none (no result: CYP2C9 act, CYP2C19 activ, CYP2C19 inh, CYP2C9 inhib)
O=C1c2ccccc2C(=O)N1CCCc1nc2ccccc2c(=O)n1CCCn1ccnc1	CYP2C19 inh 86, CYP2C9 inhib 99
CCOc1ccc(NC(=O)c2ccncc2)cc1	CYP2C19 inh 73, CYP2C9 inhib 73
COC(=O)c1ccccc1NC(=O)c1cc(C2CC2)on1	none
Cc1nc(C(=O)N(C)C)nn1-c1cc(Cl)cc(Cl)c1	none (no result: MRP reversal)
CNC(=S)N1C2CCC1CC(NC(=O)NC13CC4CC(CC(C4)C1)C3)C2 (centres undefined)	none (no result: MRP reversal)
CC(C)COC(=O)/C(C#N)=C/c1c[nH]c2ccccc12	none (no result: CYP2C9 act, CYP2C19 activ, MRP reversal, CYP2C19 inh, CYP2C9 inhib)
O=C(O)CCCNS(=O)(=O)c1cccs1	none
Cc1cc(OCC(=O)NCCN2CCOCC2)ccc1Br	CYP2C19 inh 85
C=CCn1c(C)cc(C(=O)CN2C(=O)NC3(CCCc4ccccc43)C2=O)c1C (centres undefined)	CYP2C9 inhib 82
Nc1ccc2c(c1)COc1ccccc1O2	CYP2C19 inh 69
CC(=O)Nc1cccc(NC(=O)CSc2nnc(Cc3cccn3C)n2CCc2ccccc2)c1	none
CCOc1cc(/C=N/n2cnnc2)ccc1OCC(=O)Nc1ccccc1OC	CYP2C19 inh 54, CYP2C9 inhib 70
CNc1cccc2c1C(=O)c1ccccc1C2=O	none (no result: CYP2C9 act, CYP2C19 activ, MRP reversal, CYP2C19 inh, CYP2C9 inhib)
COc1ccc(/C=C/c2nc(-c3ccccc3O)n(-c3ccccc3)n2)cc1	none (no result: CYP2C9 act, CYP2C19 activ, MRP reversal, CYP2C19 inh, CYP2C9 inhib)
CC(=O)N/C(=N\OCc1ccccc1Cl)c1nonc1NC(C)=O	none (no result: CYP2C9 act, CYP2C19 activ, MRP reversal, CYP2C19 inh, CYP2C9 inhib)
COc1ccc(OC)c(C(=O)c2ccc(C(=O)Nc3cccc4ccccc34)cc2)c1	none (no result: CYP2C9 act, CYP2C19 activ, MRP reversal, CYP2C19 inh, CYP2C9 inhib)
O=C(CSc1nnc(CNc2ccc(F)cc2)n1Cc1ccccc1)NCc1ccco1	CYP2C19 inh 54, CYP2C9 inhib 53 (no result: MRP reversal)
CCOc1ccc(N(CC(=O)NC(C)(C)C)S(=O)(=O)c2c(C)noc2C)cc1	CYP2C19 inh 50
COc1cc(S(=O)(=O)Nc2c(C)cc(C)cc2C)ccc1Cl	none
COc1ccc(CCNC(=O)C(=O)N2CCCCC2)cc1OC	none (no result: CYP2C9 act, CYP2C19 activ, CYP2C19 inh, CYP2C9 inhib)
Cc1cc(C)nc(SCc2nnc(SCC(=O)Nc3c(C)cccc3C)o2)n1	none (no result: CYP2C9 act, CYP2C19 activ, CYP2C19 inh, CYP2C9 inhib)
CC(C)(C)OC(=O)N1CC=C2C(C#N)=C(N)C(C#N)(C#N)C(c3cccs3)C2C1 (centres undefined)	CYP2C9 inhib 60
Cc1ccc(-n2c(SCC3CNC(=O)O3)nnc2-c2ccccc2)cc1C (centres undefined)	none (no result: CYP2C9 act, CYP2C19 activ, MRP reversal, CYP2C19 inh, CYP2C9 inhib)
O=C(c1ccncc1)N1C2C=CC(C2)C1(C(F)(F)F)C(F)(F)F (centres undefined)	CYP2C9 inhib 60.6
CCSc1ncc(Cl)c(C(=O)Nc2sc3c(c2C(=O)NCc2cccnc2)CCCC3)n1	none (no result: MRP reversal)
CCn1c(CSc2nnc(-c3ccc4c(c3)OCO4)o2)nc2cc(S(=O)(=O)N(C)C)ccc21	CYP2C19 inh 82.7, CYP2C9 inhib 81.1 (no result: MRP reversal)
Cc1ccccc1Oc1ccc(S(=O)(=O)NCCC(=O)O)cc1	none
O=C1c2ccccc2C(Nc2ccc3c(c2)OCCO3)N1Cc1ccc2c(c1)OCO2 (centres undefined)	CYP2C19 inh 78, CYP2C9 inhib 80
COC(=O)c1cc(OC)c(OC)cc1NC(=O)c1cc(C)on1	none (no result: MRP-1 activ, CYP2C9 act, CYP2C19 activ, CYP2C19 inh, CYP2C9 inhib)
COc1ccc(CCNC(=O)CCC2COc3ccccc3O2)cc1OC (centres undefined)	CYP2C9 inhib 67.9
COc1ccc(S(=O)(=O)N(CC(=O)Nc2ccc3c(c2)OCO3)c2ccccc2OC)cc1	CYP2C9 inhib 71.8
Cc1cccc(NC(=O)CSc2ncnc3c2oc2ccccc23)c1	CYP2C9 inhib 62.7
CCOC(=O)C(CCCOc1cccc(OC)c1)C(=O)OCC	CYP2C19 inh 90, CYP2C9 inhib 82
O=C(N1CCOCC1)N1CCN(c2ccccc2F)CC1	none
CN1/C(=C\C(=S)NC(=O)c2cccc(Br)c2)C(C)(C)c2ccccc21	none (no result: CYP2C9 act, CYP2C19 activ, MRP reversal, CYP2C19 inh, CYP2C9 inhib)
